Each structure is given as a SMILES string. Where “and” joins values, the source holds several entries; their conditions need not be identical. Equal values may be shown once. The panel holds about 79,000 compounds, 15% with a hit somewhere; the sample as a whole holds those more often. Calls of active or inactive are those of the source. No stated cut-off is given here; in the data, active means growth inhibition above about 70%; inactive means the rest.

The first experiment can be described thus: NCI Yeast Anticancer Drug Screen. Data for the mec2-1 strain (AID 157). The settings on record: S. cerevisiae mec2-1 strain, at 50.0 µM, hits give high values. In a few lines: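 Growth inhibition is read against vehicle-treated controls after compound exposure of the mec2-1 yeast strain, which is defective in DNA damage repair or cell cycle control.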
As for `O=C(Cc1ccccc1)Oc1ccc2c(-c3ccccc3)c(C(=O)Nc3ccc(Cl)cc3)c(=O)oc2c1`, the growth inhibition is 5.2% (inactive).
Still for that read-out and setting: in the case of `Cc1ccc(CCl)c(C)c1` it was 8.4% (inactive); in that of `COC1C(=[N+]=[N-])C(=O)NC(=O)N1C` (stereo not given), -3.4% (inactive); in that of `O=C(O)CC(=O)O.[Ti].[c-]1[c-][c-][cH-][c-]1.[c-]1[c-][c-][cH-][c-]1`, -5.75% (inactive).
On the same count and under the same terms, then `CCOc1ccc(Nc2nc(=O)[nH]c3ccccc23)cc1CN(CCCl)CCCl`, with 0.95% (inactive); and `CCC[C@H]1CCCCN1`, with 12.7% (inactive); and `CN(C)CCNC(=O)c1cccc(COC(=O)Nc2ccc(N(CCCl)CCCl)cc2)c1[N+](=O)[O-]`, with -15.8% (inactive).
`CCOC(=O)/C=C1\Nc2ccccc2C(c2ccccc2)=NC1OC(C)=O` (stereo not given): the growth inhibition is -20.6% (inactive).
The same measure, in the same setting: then `O=C1NC(=O)C(CC(C(=O)C(=O)Nc2ccccc2Cl)C(=O)c2ccc3ccccc3c2)C(=O)N1` (stereo not given), with 7.8% (inactive); and `NC(=O)OCCc1c2ccccc2nc2ccccc12`, with 3.75% (inactive) and 51.5% (inactive); and `CNC(=O)Oc1ccc2c(C)cc(=O)oc2c1`, with 0.2% (inactive).
Same read-out and setting: in the case of `COc1cc2c(c(OC)c1OC)-c1ccc(O)cc1C(NC(C)=O)CC2` (stereo not given) it was -18.8% (inactive).
The same measure, in the same setting: then `CC(CN1CCCCCC1)C(C#N)(c1ccccc1)c1ccccc1` (stereo not given), with 13.2% (inactive).
Take `O=C1C=CC(=O)c2c(O)cccc21`: the growth inhibition was 13.2% (inactive).
The same measure, in the same setting: then `CC(=O)C1C(c2ccccc2)C2(C)OC(=O)C(C#N)C12C` (stereo not given), with 18.9% (inactive).
Same read-out and setting: then `O=C(O)c1ccccc1.O=C(O)c1ccccc1.O=C(O)c1ccccc1.O=C(O)c1ccccc1.[Cu].[Cu]`, with -10% (inactive); and `NC(CCOCCP(=O)(O)O)C(=O)O` (stereo not given), with -36.4% (inactive); and `C=C(C)C1C2CC3(C)C4(CO4)C4OC4C3(O)C1C(=O)O2` (stereo not given), with -16.4% (inactive).
The same measure, in the same setting: in the case of `COc1ccc(CCN(C)Cc2cccc(OC)c2OC)cc1OC` it was -5.85% (inactive); in that of `O=C(Nc1cccc(Cl)c1)OCC(Cl)(Cl)Cl`, 99.8% (active).
For the compound `CCCCC(CC)COP(OCC(CC)CCCC)OCC(CC)CCCC.[Cl][Sn][Cl]` (stereo not given), the growth inhibition is 16.1% (inactive).
The same measure, in the same setting: in the case of `CC1=C[C@H]2[C@@]3(O)[C@H](C)C[C@]4(OC(=O)C(C)C)[C@H]([C@@H]3C=C(CO)C[C@]2(O)C1=O)C4(C)C` it was 14.3% (inactive); in that of `CCN(CCCl)CCCCCNc1c2ccccc2nc2ccc(OC)cc12`, 84.5% (active); in that of `CC12CCC3C(CCC4(O)C=CCCC34C=O)C1(O)CC(O)C2c1ccc(=O)oc1` (stereo not given), -46.9% (inactive).
Still for that read-out and setting: in the case of `CN(C)CCNC(=O)c1cc(COC(=O)N(CCCl)CCCl)ccc1[N+](=O)[O-]` it was 36.9% (inactive).
For `COc1ccc2c3c1OC1C(C)(O)C(O)CC4C(C2)N(C)CCC341` (stereo not given), the growth inhibition is -4.95% (inactive).
Same read-out and setting: then `O=P(c1ccccc1)(c1ccccc1)c1ccccc1.O=P(c1ccccc1)(c1ccccc1)c1ccccc1.O=P(c1ccccc1)(c1ccccc1)c1ccccc1.O=P(c1ccccc1)(c1ccccc1)c1ccccc1.[Co+2].[O-][Cl+3]([O-])([O-])O`, with 3.45% (inactive); and `CCSCCC(N)C(=O)O` (stereo not given), with -13.9% (inactive) and -15% (inactive); and `OCC(O)C(O)CO` (stereo not given), with -0.55% (inactive) and 8.95% (inactive).
Still for that read-out and setting: then `c1ccc(CCN2CCOCC2)nc1`, with 1.6% (inactive); and `COP(=O)(OC)/C(=C/c1c[nH]c2ccccc12)C(=O)O`, with -71.6% (inactive).
On the same count and under the same terms, in the case of `CCC(C)C1NC(=O)C2CCCN2C(=O)C(CC2CO2)OC(=O)CCNC(=O)C(C)N(C)C(=O)C(C(C)C)N(C)C1=O` (stereo not given) it was 5.15% (inactive); in that of `[C-]#[O+].[C-]#[O+].[C-]#[O+].[Ni].c1ccc([PH+](CC[PH+](c2ccccc2)c2ccccc2)CC[PH+](c2ccccc2)c2ccccc2)cc1`, 38.5% (inactive); in that of `CC(=O)c1ccc([As](=O)(O)O)cc1`, -20.4% (inactive).
Regarding `COc1cccc(C=C(C#N)C#N)c1OC`, the growth inhibition was -8.05% (inactive).
Turning to `CCC1C2CC3C4N(C)c5ccccc5C45CC(C2C5O)N3C1O` (stereo not given), the growth inhibition was -7.75% (inactive) and 5.2% (inactive) and -40.8% (inactive).
The same measure, in the same setting: in the case of `O=C1NC(=S)NC(=O)C1=Cc1cccc2cc3ccccc3cc12` it was 98.8% (active); in that of `COC(=O)C(CC(=O)N[N+](=O)[O-])NC(=O)C(CSC(c1ccccc1)(c1ccccc1)c1ccccc1)NC(=O)OCc1ccccc1` (stereo not given), 11.7% (inactive); in that of `O=C(O)C(O)(c1ccccc1)C1CCCCC1` (stereo not given), -19.5% (inactive) and 5.45% (inactive).
Still for that read-out and setting: then `CC(C)[N+](C)(CCC(C(=O)N(C)C)(c1ccccc1)c1ccccc1)C(C)C`, with -1.55% (inactive).

The next experiment in a line: NCI Yeast Anticancer Drug Screen. Data for the sgs1 mgt1 strain (AID 161).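 Further: 0% = growth of cultures given vehicle only.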 The note with it: S. cerevisiae sgs1 mgt1 strain, at 50.0 µM, hits give high values. The essentials:
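Percent growth inhibition was derived by comparing compound-exposed mutant yeast with vehicle-exposed cultures. The strain carries alterations in DNA damage repair.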
Take `O=C(Cc1ccccc1)Oc1ccc2c(-c3ccccc3)c(C(=O)Nc3ccc(Cl)cc3)c(=O)oc2c1`: the growth inhibition was 2.2% (inactive).
The same measure, in the same setting: in the case of `Cc1ccc(CCl)c(C)c1` it was -6.95% (inactive); in that of `COC1C(=[N+]=[N-])C(=O)NC(=O)N1C` (stereo not given), 34.9% (inactive).
The same measure, in the same setting: then `O=C(O)CC(=O)O.[Ti].[c-]1[c-][c-][cH-][c-]1.[c-]1[c-][c-][cH-][c-]1`, with -6.8% (inactive).
Regarding `CCOc1ccc(Nc2nc(=O)[nH]c3ccccc23)cc1CN(CCCl)CCCl`, the growth inhibition is 10.5% (inactive).
Regarding `CCC[C@H]1CCCCN1`, the growth inhibition was 23.4% (inactive).
Still for that read-out and setting: then `CN(C)CCNC(=O)c1cccc(COC(=O)Nc2ccc(N(CCCl)CCCl)cc2)c1[N+](=O)[O-]`, with 1.2% (inactive); and `CCOC(=O)/C=C1\Nc2ccccc2C(c2ccccc2)=NC1OC(C)=O` (stereo not given), with 22.6% (inactive).
For `O=C1NC(=O)C(CC(C(=O)C(=O)Nc2ccccc2Cl)C(=O)c2ccc3ccccc3c2)C(=O)N1` (stereo not given), the growth inhibition is -6.3% (inactive).
Same read-out and setting: in the case of `NC(=O)OCCc1c2ccccc2nc2ccccc12` it was 11.5% (inactive) and 49.9% (inactive).
Same read-out and setting: then `CNC(=O)Oc1ccc2c(C)cc(=O)oc2c1`, with 4.55% (inactive); and `COc1cc2c(c(OC)c1OC)-c1ccc(O)cc1C(NC(C)=O)CC2` (stereo not given), with -4.1% (inactive); and `CC(CN1CCCCCC1)C(C#N)(c1ccccc1)c1ccccc1` (stereo not given), with 25.4% (inactive).
For the compound `O=C1C=CC(=O)c2c(O)cccc21`, the growth inhibition was 38% (inactive).
The same measure, in the same setting: in the case of `CC(=O)C1C(c2ccccc2)C2(C)OC(=O)C(C#N)C12C` (stereo not given) it was 9% (inactive); in that of `O=C(O)c1ccccc1.O=C(O)c1ccccc1.O=C(O)c1ccccc1.O=C(O)c1ccccc1.[Cu].[Cu]`, 10.8% (inactive).
On the same count and under the same terms, then `NC(CCOCCP(=O)(O)O)C(=O)O` (stereo not given), with -44% (inactive); and `C=C(C)C1C2CC3(C)C4(CO4)C4OC4C3(O)C1C(=O)O2` (stereo not given), with 14.8% (inactive).
Still for that read-out and setting: then `COc1ccc(CCN(C)Cc2cccc(OC)c2OC)cc1OC`, with -3.85% (inactive); and `O=C(Nc1cccc(Cl)c1)OCC(Cl)(Cl)Cl`, with 99.4% (active); and `CCCCC(CC)COP(OCC(CC)CCCC)OCC(CC)CCCC.[Cl][Sn][Cl]` (stereo not given), with 14.9% (inactive).
As to `CC1=C[C@H]2[C@@]3(O)[C@H](C)C[C@]4(OC(=O)C(C)C)[C@H]([C@@H]3C=C(CO)C[C@]2(O)C1=O)C4(C)C`, the growth inhibition is 4.8% (inactive).
The same measure, in the same setting: then `CCN(CCCl)CCCCCNc1c2ccccc2nc2ccc(OC)cc12`, with 83% (active); and `CC12CCC3C(CCC4(O)C=CCCC34C=O)C1(O)CC(O)C2c1ccc(=O)oc1` (stereo not given), with -12.7% (inactive).
Same read-out and setting: in the case of `CN(C)CCNC(=O)c1cc(COC(=O)N(CCCl)CCCl)ccc1[N+](=O)[O-]` it was 56.1% (inactive); in that of `COc1ccc2c3c1OC1C(C)(O)C(O)CC4C(C2)N(C)CCC341` (stereo not given), -16.2% (inactive); in that of `O=P(c1ccccc1)(c1ccccc1)c1ccccc1.O=P(c1ccccc1)(c1ccccc1)c1ccccc1.O=P(c1ccccc1)(c1ccccc1)c1ccccc1.O=P(c1ccccc1)(c1ccccc1)c1ccccc1.[Co+2].[O-][Cl+3]([O-])([O-])O`, 17.9% (inactive).
For the compound `CCSCCC(N)C(=O)O` (stereo not given), the growth inhibition was -37.8% (inactive) and -2% (inactive).
Same read-out and setting: in the case of `OCC(O)C(O)CO` (stereo not given) it was 3.55% (inactive) and 0.4% (inactive).
The same measure, in the same setting: then `c1ccc(CCN2CCOCC2)nc1`, with -8.95% (inactive); and `COP(=O)(OC)/C(=C/c1c[nH]c2ccccc12)C(=O)O`, with -55.9% (inactive).
The same measure, in the same setting: then `CCC(C)C1NC(=O)C2CCCN2C(=O)C(CC2CO2)OC(=O)CCNC(=O)C(C)N(C)C(=O)C(C(C)C)N(C)C1=O` (stereo not given), with 41.2% (inactive); and `[C-]#[O+].[C-]#[O+].[C-]#[O+].[Ni].c1ccc([PH+](CC[PH+](c2ccccc2)c2ccccc2)CC[PH+](c2ccccc2)c2ccccc2)cc1`, with 46.7% (inactive); and `CC(=O)c1ccc([As](=O)(O)O)cc1`, with -13.4% (inactive).
As to `COc1cccc(C=C(C#N)C#N)c1OC`, the growth inhibition was -3.35% (inactive).
On to `CCC1C2CC3C4N(C)c5ccccc5C45CC(C2C5O)N3C1O` (stereo not given), for which the growth inhibition was -16.9% (inactive) and 15.7% (inactive) and -14.2% (inactive).
Same read-out and setting: in the case of `O=C1NC(=S)NC(=O)C1=Cc1cccc2cc3ccccc3cc12` it was 98.5% (active); in that of `COC(=O)C(CC(=O)N[N+](=O)[O-])NC(=O)C(CSC(c1ccccc1)(c1ccccc1)c1ccccc1)NC(=O)OCc1ccccc1` (stereo not given), -4.25% (inactive); in that of `O=C(O)C(O)(c1ccccc1)C1CCCCC1` (stereo not given), -2.1% (inactive) and -8.8% (inactive).
Still for that read-out and setting: in the case of `CC(C)[N+](C)(CCC(C(=O)N(C)C)(c1ccccc1)c1ccccc1)C(C)C` it was 4.7% (inactive).

Source of the values: PubChem BioAssay (NCI).
